# Assay results published in PubChem BioAssay (EPA / NIEHS).
# “And” between values parts separate entries of the source, which are not always exact repeats. Identical values can stand only once. Inconclusive results are not listed. The source made the active and inactive calls. Rule for the calls: active = hit-call score of the fitted dose curve at least 0.9, where 1 is the maximum; inconclusive = response in the unintended direction; inactive = score below 0.9.
# Experiments:
# [1] = molecular target: human Elastase, ELANE (gene 1991) (UniProt P08246); experiment: NVS_ENZ_hElastase: NovaScreen (NVS) Enzymatic Assay for human Elastase (AID 2283153)
# Method in brief: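 Cell-free elastase from human neutrophils, 1.5 h after dosing, activity read by absorbance. Primary screen in duplicate at 25 uM; hits (e.g., 30% inhibition) rerun in singleton concentration-response up to 50 uM, fitted versus DMSO.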
# [2] = molecular target: human Esterase Plasma (ES), BCHE (gene 590) (UniProt P06276); experiment: NVS_ENZ_hES: NovaScreen (NVS) Enzymatic Assay for human Esterase Plasma (ES) (AID 2283157)
# Method in brief: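 Chemicals were added to plasma-extracted human enzyme in a cell-free format, and activity was read colorimetrically after 0.25 hour. Activity loss was referenced to DMSO; concentration-response top dose was 50 uM.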
# [3] = molecular target: human Ephrin type-A Receptor 1 (EphA1), EPHA1 (gene 2041) (UniProt P21709); experiment: NVS_ENZ_hEphA1: NovaScreen (NVS) Enzymatic Assay for human Ephrin type-A Receptor 1 (EphA1) (AID 2283158);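 note: activity is signal loss versus DMSO meaning EphA1 kinase inhibition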
# Method in brief: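 Here the EphA1 protein is recombinant and the substrate fluorescent, with electrophoretic separation before fluorescence detection at 1 hour. Signal loss against DMSO defines activity; plate controls included; follow-up concentration series reach 50 uM.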
# [4] = molecular target: human AKT serine/threonine Kinase 2 (AKT2), AKT2 (gene 208) (UniProt P31751); experiment: NVS_ENZ_hAKT2: NovaScreen (NVS) Enzymatic Assay for human AKT serine/threonine Kinase 2 (AKT2) (AID 2283141)
# Method in brief: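 Cell-free fluorescence/electrophoretic mobility shift readout of recombinant human AKT2 activity, 1 h after chemical dosing. Duplicate primary screen at 25 uM, then singleton concentration-response up to 50 uM; loss of signal versus DMSO baseline.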
# CDK2 (gene 1017) = CDK2 (gene 1017) (UniProt P24941); experiment: NVS_ENZ_hCDK2: NovaScreen (NVS) Enzymatic Assay for human Cyclin-Cependent Kinase 2 (CDK2) (AID 2283144)
# Method in brief: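 Cell-free recombinant human CDK2 with fluorescent substrate, product separated by electrophoretic mobility shift; 1 hr read. Primary screen at 25 uM in duplicate, actives retested in concentration-response up to 50 uM; loss of signal versus DMSO.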
# [5] = molecular target: human Casein Kinase 1-delta (CK1D), CSNK1D (gene 1453) (UniProt P48730); experiment: NVS_ENZ_hCK1D: NovaScreen (NVS) Enzymatic Assay for human Casein Kinase 1-delta (CK1D) (AID 2283148)
# Method in brief: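 Recombinant human CK1-delta, cell-free; fluorescent substrate with electrophoretic mobility-shift separation of product, read 1 h after dosing. Single 25 uM duplicate screen, then concentration-response up to 50 uM; loss of signal vs DMSO.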
# [6] = molecular target: human Caspase 4 (CASP4), CASP4 (gene 837) (UniProt P49662); experiment: NVS_ENZ_hCASP4: NovaScreen (NVS) Enzymatic Assay for human Caspase 4 (CASP4) (AID 2283143)
# Method in brief: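 The cell-free assay used E. coli-expressed enzyme with a fluorogenic substrate, read 2 h after dosing. Signal loss was scored versus DMSO. Screening was in duplicate at 25 uM, then singleton concentration-response up to 50 uM.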
# [7] = molecular target: human Dual Specificity Protein Phosphatase 3 (DUSP3), DUSP3 (gene 1845) (UniProt P51452); experiment: NVS_ENZ_hDUSP3: NovaScreen (NVS) Enzymatic Assay for human Dual Specificity Protein Phosphatase 3 (DUSP3) (AID 2283152);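 note: phosphatase activity of recombinant human DUSP3 on a fluorogenic substrate without cells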
# Method in brief: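 Cell-free assay with recombinant human DUSP3 and fluorogenic substrate, read by fluorescence intensity. Primary screen ran duplicate at 25 uM; actives followed up in concentration series; loss of signal versus DMSO scored.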
# [8] = molecular target: human Caspase 8 (CASP8), CASP8 (gene 841) (UniProt Q14790); experiment: NVS_ENZ_hCASP8: NovaScreen (NVS) Enzymatic Assay for human Caspase 8 (CASP8) (AID 2283146)
# Protocol: NVS_ENZ_hCASP8 is a biochemical, single-readout assay that uses extracted gene-proteins from E. coli in a cell-free assay. Measurements were taken 1 hour after chemical dosing in a 96-well plate.NVS_ENZ_hCASP8 is one of one assay component(s) measured or calculated from the NVS_ENZ_hCASP8 assay. It is designed to make measurements of enzyme activity, a form of enzyme reporter, as detected with fluorescence intensity signals by Fluorescence technology.Data from the assay component NVS_ENZ_hCASP8 was analyzed into 1 assay endpoint. This assay endpoint, NVS_ENZ_hCASP8, was analyzed in the positive analysis fitting direction relative to DMSO as the negative control and baseline of activity. Using a type of enzyme reporter, loss-of-signal activity can be used to understand changes in the enzymatic activity as they relate to the gene CASP8. Furthermore, this assay endpoint can be referred to as a primary readout, because this assay has produced multiple assay endpoints where this one serves a enzymatic activity function. To generalize the intended target to other relatable targets, this assay endpoint is annotated to the protease intended target family, where the subfamily is cysteine protease.
# Binding assays used specific radioligands (tritiated, iodinated) with non-radioactive competitive displacement ligands in agonist or antagonist protocols (as indicated) and various reference compounds and inhibitors to titrate specific binding to receptors and transporters. Most enzyme assays (CYPs, kinases, phosphatases, proteases, HDACs) used recombinant protein and specific substrates (fluorescence mostly, some colorimetric and radioactive) and inhibitors, followed by a biochemical separation of substrate and product. All assays for the biochemical HTS were initially run in duplicate at a single concentration (10 uM for CYP450 assays and 25 uM for all others). […] Each assay was run with positive and negative controls, and concurrent controls on every plate. The follow-up (secondary) screen tested active chemical-pairs in concentration series, as well as a few additional assays not tested in the primary screen, some selected negative inactives, and several cases re-run in the concentration series for confirmatory purposes.
# human AKT serine/threonine Kinase 2 (AKT2), AKT2 (gene 208), sequence (P31751 whole entry, looked up): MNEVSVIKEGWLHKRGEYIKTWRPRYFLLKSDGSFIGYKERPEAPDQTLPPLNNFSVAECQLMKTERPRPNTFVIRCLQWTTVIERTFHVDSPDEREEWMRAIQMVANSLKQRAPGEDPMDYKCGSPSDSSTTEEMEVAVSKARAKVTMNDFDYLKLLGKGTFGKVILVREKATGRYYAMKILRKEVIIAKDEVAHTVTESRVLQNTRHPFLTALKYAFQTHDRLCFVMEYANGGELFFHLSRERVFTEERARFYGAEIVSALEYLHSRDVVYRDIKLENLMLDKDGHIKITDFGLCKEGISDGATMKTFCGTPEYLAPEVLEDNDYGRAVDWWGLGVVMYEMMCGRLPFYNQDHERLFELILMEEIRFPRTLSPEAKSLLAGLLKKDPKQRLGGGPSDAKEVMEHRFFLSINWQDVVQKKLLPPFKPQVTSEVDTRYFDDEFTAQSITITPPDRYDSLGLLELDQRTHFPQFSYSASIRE
# human Elastase, ELANE (gene 1991), sequence (P08246 whole entry, looked up): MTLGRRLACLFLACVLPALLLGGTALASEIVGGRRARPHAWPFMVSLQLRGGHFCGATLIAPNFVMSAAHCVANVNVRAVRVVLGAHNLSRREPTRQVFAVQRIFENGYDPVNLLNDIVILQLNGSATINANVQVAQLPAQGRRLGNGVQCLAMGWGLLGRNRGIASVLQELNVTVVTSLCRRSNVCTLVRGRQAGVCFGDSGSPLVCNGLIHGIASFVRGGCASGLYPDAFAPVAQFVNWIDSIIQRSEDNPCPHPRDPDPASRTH
# human Esterase Plasma (ES), BCHE (gene 590), sequence (P06276 whole entry, looked up): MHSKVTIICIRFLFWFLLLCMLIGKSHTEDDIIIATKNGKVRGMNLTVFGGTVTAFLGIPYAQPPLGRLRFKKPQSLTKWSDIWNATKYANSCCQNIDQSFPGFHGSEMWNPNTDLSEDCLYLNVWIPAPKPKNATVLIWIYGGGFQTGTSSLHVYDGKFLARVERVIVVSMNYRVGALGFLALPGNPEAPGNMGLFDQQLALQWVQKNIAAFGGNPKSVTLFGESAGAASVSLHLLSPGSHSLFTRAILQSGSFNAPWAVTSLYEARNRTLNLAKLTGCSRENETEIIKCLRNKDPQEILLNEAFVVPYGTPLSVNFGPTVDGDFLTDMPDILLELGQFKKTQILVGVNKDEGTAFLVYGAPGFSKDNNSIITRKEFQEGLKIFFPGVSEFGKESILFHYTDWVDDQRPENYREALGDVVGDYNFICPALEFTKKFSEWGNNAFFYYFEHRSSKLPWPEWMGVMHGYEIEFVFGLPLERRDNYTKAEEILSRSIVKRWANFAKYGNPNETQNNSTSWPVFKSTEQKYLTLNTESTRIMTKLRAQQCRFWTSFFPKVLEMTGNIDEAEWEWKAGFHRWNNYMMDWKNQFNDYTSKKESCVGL
# human Ephrin type-A Receptor 1 (EphA1), EPHA1 (gene 2041), sequence (P21709 whole entry, looked up): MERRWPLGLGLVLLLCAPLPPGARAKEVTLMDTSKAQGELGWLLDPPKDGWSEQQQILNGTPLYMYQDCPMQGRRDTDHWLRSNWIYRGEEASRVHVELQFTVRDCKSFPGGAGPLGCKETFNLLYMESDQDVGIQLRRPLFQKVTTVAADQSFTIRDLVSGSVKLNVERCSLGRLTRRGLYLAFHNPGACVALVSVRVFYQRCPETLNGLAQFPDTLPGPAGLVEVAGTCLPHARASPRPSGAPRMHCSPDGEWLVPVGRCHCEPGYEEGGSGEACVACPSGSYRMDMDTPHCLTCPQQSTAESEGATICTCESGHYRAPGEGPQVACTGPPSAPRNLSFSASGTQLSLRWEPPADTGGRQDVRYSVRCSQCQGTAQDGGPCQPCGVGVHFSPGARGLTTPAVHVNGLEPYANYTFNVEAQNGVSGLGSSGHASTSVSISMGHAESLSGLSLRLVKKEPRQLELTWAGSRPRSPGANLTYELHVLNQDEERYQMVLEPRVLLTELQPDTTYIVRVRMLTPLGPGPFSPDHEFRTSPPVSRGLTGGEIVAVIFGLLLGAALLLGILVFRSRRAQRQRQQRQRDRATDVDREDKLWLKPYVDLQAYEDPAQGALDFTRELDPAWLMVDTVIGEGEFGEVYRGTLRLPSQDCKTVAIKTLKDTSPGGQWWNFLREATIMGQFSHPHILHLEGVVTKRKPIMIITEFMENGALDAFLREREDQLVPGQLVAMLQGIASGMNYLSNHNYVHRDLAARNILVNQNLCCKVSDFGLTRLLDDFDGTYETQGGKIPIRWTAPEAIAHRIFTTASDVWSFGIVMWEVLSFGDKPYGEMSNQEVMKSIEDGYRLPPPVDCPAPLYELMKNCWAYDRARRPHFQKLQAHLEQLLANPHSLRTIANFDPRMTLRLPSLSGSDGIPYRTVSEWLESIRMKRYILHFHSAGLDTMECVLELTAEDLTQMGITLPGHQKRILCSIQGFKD
# human Dual Specificity Protein Phosphatase 3 (DUSP3), DUSP3 (gene 1845), sequence (P51452 whole entry, looked up): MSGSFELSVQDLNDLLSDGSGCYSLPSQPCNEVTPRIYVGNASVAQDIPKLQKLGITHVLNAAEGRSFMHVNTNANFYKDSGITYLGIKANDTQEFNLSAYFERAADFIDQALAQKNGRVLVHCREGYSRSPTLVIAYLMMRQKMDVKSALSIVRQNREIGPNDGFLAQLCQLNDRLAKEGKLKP
# human Caspase 8 (CASP8), CASP8 (gene 841), sequence (Q14790 whole entry, looked up): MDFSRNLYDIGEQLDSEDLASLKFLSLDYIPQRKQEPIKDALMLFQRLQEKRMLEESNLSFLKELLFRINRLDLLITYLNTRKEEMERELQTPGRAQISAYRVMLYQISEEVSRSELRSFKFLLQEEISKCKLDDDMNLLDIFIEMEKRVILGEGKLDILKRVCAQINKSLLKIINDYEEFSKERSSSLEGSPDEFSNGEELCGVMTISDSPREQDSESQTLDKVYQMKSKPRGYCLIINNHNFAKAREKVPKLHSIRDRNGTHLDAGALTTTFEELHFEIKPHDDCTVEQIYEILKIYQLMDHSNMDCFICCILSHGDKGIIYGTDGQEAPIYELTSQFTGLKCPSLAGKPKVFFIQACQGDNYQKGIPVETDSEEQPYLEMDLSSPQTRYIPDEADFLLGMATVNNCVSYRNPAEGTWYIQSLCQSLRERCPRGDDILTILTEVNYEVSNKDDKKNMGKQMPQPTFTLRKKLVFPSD
# human Casein Kinase 1-delta (CK1D), CSNK1D (gene 1453), sequence (P48730 whole entry, looked up): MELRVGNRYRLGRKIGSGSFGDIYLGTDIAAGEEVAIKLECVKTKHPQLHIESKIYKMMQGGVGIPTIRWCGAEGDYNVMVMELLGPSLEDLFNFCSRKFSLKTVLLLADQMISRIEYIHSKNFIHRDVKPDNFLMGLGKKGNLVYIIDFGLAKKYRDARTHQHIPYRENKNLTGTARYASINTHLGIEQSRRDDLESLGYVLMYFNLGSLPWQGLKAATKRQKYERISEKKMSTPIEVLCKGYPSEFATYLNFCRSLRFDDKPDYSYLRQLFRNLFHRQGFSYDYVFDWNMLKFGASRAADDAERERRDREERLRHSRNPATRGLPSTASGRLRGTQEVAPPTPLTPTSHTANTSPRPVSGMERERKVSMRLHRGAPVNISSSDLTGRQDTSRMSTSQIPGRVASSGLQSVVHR
# human Caspase 4 (CASP4), CASP4 (gene 837), sequence (P49662 whole entry, looked up): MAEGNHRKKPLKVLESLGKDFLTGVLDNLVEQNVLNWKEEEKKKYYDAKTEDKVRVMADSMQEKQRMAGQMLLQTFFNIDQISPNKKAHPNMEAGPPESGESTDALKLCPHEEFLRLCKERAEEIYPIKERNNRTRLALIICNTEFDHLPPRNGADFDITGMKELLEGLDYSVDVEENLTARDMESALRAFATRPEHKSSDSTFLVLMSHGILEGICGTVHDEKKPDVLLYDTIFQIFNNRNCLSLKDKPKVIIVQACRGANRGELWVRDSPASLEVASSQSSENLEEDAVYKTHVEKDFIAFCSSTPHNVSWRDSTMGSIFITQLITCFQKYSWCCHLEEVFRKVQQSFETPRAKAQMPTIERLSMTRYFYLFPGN
compound,measurement,setting,value
c1ccc2c(c1)-c1cccc3c1c-2cc1ccccc13,outcome,[1],inactive
CCc1ccc(O)c(C(C)(C)C)c1,outcome,[2],inactive
O=C(NO)C1(NS(=O)(=O)c2ccc(Oc3ccc(F)cc3)cc2)CCOCC1,outcome,[3],inactive
CCCCOC(=O)c1ccccc1,outcome,[2],inactive
O=c1[nH]cnc2c1ncn2[C@H]1CC[C@@H](CO)O1,outcome,[4],inactive
same,AC50,CDK2 (gene 1017),25 µM (active)
same,outcome,[5],inactive
same,outcome,[3],inactive
Cc1nc(-c2ccccn2)ncc1C(=O)Nn1cc(C)c2cc(F)ccc21,outcome,[4],inactive
same,outcome,[3],inactive
CCCCCCCC/C=C\CCCCCCCC(=O)OC[C@@H](O)[C@H]1OC[C@H](O)[C@H]1O,AC50,[4],42.1 µM (active)
same,outcome,[6],inactive
CC(C)C(=O)Nc1ccc([N+](=O)[O-])c(C(F)(F)F)c1,outcome,[6],inactive
O=C(O)c1cccc(C[C@@H]2COc3ccc(OCc4nc5cc(F)ccc5s4)cc3[C@@H]2O)c1,outcome,[5],inactive
CCCCCCCCCC,outcome,[7],inactive
same,outcome,[2],inactive
S=P(N1CC1)(N1CC1)N1CC1,AC50,[7],20.3 µM (active) and 26.1 µM (active)
same,outcome,[3],inactive
CCCC(CCC)C(=O)O,outcome,[4],inactive
same,outcome,CDK2 (gene 1017),inactive
COc1cc(C(C)C)c2c(c1)S(=O)(=O)N(COc1cc(=O)n3cccc(OCCN4CCCCC4)c3n1)C2=O,AC50,[1],34.1 nM (active)
CC[C@H](C)C(=O)O[C@H]1C[C@H](O)C=C2C=C[C@H](C)[C@H](CC[C@@H](O)C[C@@H](O)CC(=O)O)[C@H]21,outcome,[8],inactive
CCN(CC)C(=S)SSC(=S)N(CC)CC,outcome,[7],inactive
same,outcome,[2],inactive
CC(C)CCCCCCOC(=O)C1CCCCC1C(=O)OCCCCCCC(C)C (stereo unspecified),outcome,[8],inactive
same,outcome,[1],inactive
